Data from the supplement of paper PMC8183993.
“And” between values parts separate entries of the source, which are not always exact repeats. Equal entries are not always repeated. Structures can show the parent of a compound that is named as a salt. ± gives the standard deviation of the averaged measurements. The full ranking holds about 3,100 compounds; the median of “mean cytoplasmic OPP incorporation (global translation) relative to DMSO” is about 100, and the lowest 2% start at about 56. The sample as a whole holds a higher share of the lowest values than the screen did.

The compounds below were run on U2OS (assay: mean cytoplasmic OPP incorporation (global translation) relative to DMSO (% of DMSO); higher = more protein synthesis). Settings: 10 µM; 24 h.
Protocol: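 Primary image-based screen in U2OS cells: compounds at 10 uM for 24 h, then a 1 h o-propargyl-puromycin (OPP) pulse, click labelling, and high-throughput microscopy. Mean cytoplasmic OPP intensity and nuclei count were normalised to DMSO wells within each plate (DMSO = 100) and averaged over triplicate plates.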

| SMILES | mean cytoplasmic OPP incorporation |
| --- | --- |
| CCCCCS(=O)(=O)CCCCCCCCCCn1c(-c2ccc(O)cc2)c(C)c2cc(O)ccc21 | 104 |
| O=C(CCCN1C(=O)c2cccc3cccc(c23)C1=O)NO [Nullscript] | 97.6 |
| CCN(CCN(C)C)C(=O)CNCc1cc(C(N)=O)ccn1 | 96.2 |
| O=C1NCCN1c1ncc([N+](=O)[O-])s1 [Niridazole] | 94.7 |
| O=c1[nH]nc(Sc2ncc([N+](=O)[O-])s2)n1-c1ccc2c(c1)OCCO2 | 39.7 ± 16 |
| C[C@H](CCC(=O)NCCS(=O)(=O)O)[C@H]1CC[C@H]2[C@@H]3CC[C@@H]4C[C@H](O)CC[C@]4(C)[C@H]3C[C@H](O)[C@]12C [Taurodeoxycholic acid] | 99.3 |
| O=C(NCCCN1CCC2(CC1)OCc1ccccc12)[C@H]1CCCN1Cc1ccccc1 | 108 |
| CCCCC[C@H](O)/C=C/[C@@H]1[C@H]2C/C(=C/CCCC(=O)O)C[C@H]2C[C@H]1O [Carbacyclin] | 101 |
| Nc1nc(NCCc2ccc(O)cc2)nc2nc(-c3ccco3)nn12 | 99.2 |
| CN(C)Cc1c(C(=O)NCCOc2ccc(C(=O)NO)cc2)oc2ccccc12 | 56 |
| COc1cc(C(=O)NCc2ccc(OCCN(C)C)cc2)cc(OC)c1OC [Trimethobenzamide hydrochloride] | 102 |
| Cc1cc(C)c(N(Cc2ccccc2)S(=O)(=O)c2ccc(OCCNC(=O)c3cc4ccccc4o3)cc2)c(C(=O)NO)c1 | 103 |
| O=C(O)COc1ccc(OCCNC[C@H](O)COc2ccccc2)cc1 [ICI 215,001 hydrochloride] | 100 |
| CCCCn1c(=O)c2[nH]c(C34CC5CC(CC3C5)C4)nc2n(CCCO)c1=O | 117 |
| CCC(CC)[C@H](NC(C)=O)[C@@H]1[C@H](O)[C@@H](C(=O)O)C[C@H]1NC(=N)N [Peramivir  Trihydrate] | 99.4 |
| c1ccc2sc(N3CCN(Cc4ccc5c(c4)OCO5)CC3)nc2c1 [2-[1-(4-Piperonyl)piperazinyl]benzothiazole] | 105 |
| Cc1cc(/C=C/c2ccc3cc(N(C)C)ccc3[n+]2C)c(C)n1-c1ccccc1 [Pyrvinium pamoate] | 22 |
| CNCCCCOc1ccccc1Cc1ccccc1 [Bifemelane hydrochloride] | 107 |
| O=Cc1c2[nH]c3ccccc3c2cc2[nH]c3ccccc3c12 [6-Formylindolo [3,2-B] carbazole] | 92.9 |
| COc1ccc2[nH]cc(CCNC(C)=O)c2c1 [Melatonin] | 103 ± 4.6 |
| COc1ccc(C(=O)NCc2ccc(OCCN(C)C)cc2)cc1OC [Itopride] | 89.3 |
| COc1ccc(OC)c(C(O)CNC(=O)CN)c1 (stereo not drawn) [Midodrine hydrochloride] | 48.8 |

| SMILES | mean cytoplasmic OPP incorporation |
| --- | --- |
| CC(C)[C@H](N)C(=O)N[C@H](C(=O)N[C@H](C(=O)O)C(C)C)C(C)C | 114 |
| O=C(/C=C/C#Cc1cccc(NS(=O)(=O)c2ccccc2)c1)NO [Oxamflatin] | 105 |
| COc1cccc2c1C(=O)c1c(O)c3c(c(O)c1C2=O)C[C@@](O)(C(=O)CO)C[C@@H]3O[C@H]1C[C@H](N)[C@H](O)[C@H](C)O1 [Doxorubicin hydrochloride] | 54.8 ± 17 |
| COc1cccc2c1C(=O)c1c(O)c3c(c(O)c1C2=O)C[C@@](O)(C(C)=O)C[C@@H]3O[C@H]1C[C@H](N)[C@H](O)[C@H](C)O1 [Daunorubicin hydrochloride] | 40.7 |
| COc1cccc2c1C(=O)c1c(O)c3c(c(O)c1C2=O)C[C@@](O)(C(C)=O)C[C@@H]3O[C@H]1C[C@H](N)[C@H](O)[C@H](C)O1 [Daunorubicin HCl (Daunomycin HCl)] | 59.9 |
| CC(=O)[C@]1(O)Cc2c(O)c3c(c(O)c2[C@@H](O[C@H]2C[C@H](N)[C@H](O)[C@H](C)O2)C1)C(=O)c1ccccc1C3=O [Idarubicin HCl] | 60.3 |
| COc1cccc2c1C(=O)c1c(O)c3c(c(O)c1C2=O)C[C@@](O)(C(=O)CO)C[C@@H]3O[C@H]1C[C@H](N)[C@@H](O)[C@H](C)O1 [Epirubicin HCl] | 59.5 |
| COc1cccc2c1C(=O)c1c(O)c3c(c(O)c1C2=O)C[C@@](O)(C(=O)CO)C[C@@H]3O[C@H]1C[C@H](N)[C@H](O[C@@H]2CCCCO2)[C@H](C)O1 [Pirarubicin] | 59.9 |
| COc1cccc2c1C(=O)c1c(O)c3c(c(O)c1C2=O)C[C@@](O)(C(=O)CO)C[C@@H]3O[C@H]1C[C@H](N)[C@H](O)[C@H](C)O1 [Doxorubicin (Adriamycin)] | 67.1 |
| CC(C)C(=O)SCCCCCCC(=O)Nc1nc(-c2ccccc2)cs1 | 117 |
| CCCCCCN(CCCCCC)C(=O)Cc1c(-c2ccc(Cl)cc2)[nH]c2ccc(Cl)cc12 | 104 |
| Cc1ccc(CC2(O)CCN(CCOc3ccc(O)cc3)CC2)cc1 | 108 |
| COc1cc(C#N)ccc1S(=O)(=O)Nc1ccc2c(c1)cc(C)c(=O)n2C | 109 |
| COc1ccc(CCN(C)CCCOc2ccc(S(=O)(=O)c3c(C(C)C)c4ccccc4n3C)cc2)cc1OC | 110 |
| Clc1cc2c(NC3CCCC3)nnc(-c3ccncc3)c2cc1Cl | 114 |
| CSc1cccc(Nc2ncc3cc(-c4c(Cl)cccc4Cl)c(=O)n(C)c3n2)c1 | 116 |
| CCN(CC)CCOc1ccc(Nc2ncc3cc(-c4c(Cl)cccc4Cl)c(=O)n(C)c3n2)cc1 | 53.6 |
| Cc1cnc(Nc2ccc(OCCN3CCCC3)cc2)nc1Nc1cccc(S(=O)(=O)NC(C)(C)C)c1 | 82.6 and 66.4 |
| Cc1ccc(S(=O)(=O)C=CC#N)cc1 | 65.3 |
| O=C1Nc2ccc(-c3cccnc3)cc2/C1=C/c1ccc[nH]1 [JAK3 Inhibitor VI] | 90 |
| N=C(N)c1ccc(N2CCN(C3CCN(CC(=O)O)CC3)CC2)cc1 | 99.3 |
| NC[C@H]1CC[C@H](C(=O)O)CC1 [Tranexamic acid] | 47 |

| SMILES | mean cytoplasmic OPP incorporation |
| --- | --- |
| NCC1CCC(C(=O)N[C@@H](Cc2ccccc2)C(=O)Nc2ccc(CC(=O)O)cc2)CC1 (stereo partly drawn) | 97.5 |
| CC1(C)CCC(C)(C)c2cc(C(=O)Nc3ccc(C(=O)O)cc3)ccc21 | 105 and 99.6 |
| CN(CCc1ccc(Cl)c(Cl)c1)CC(O)COc1ccc(NS(C)(=O)=O)cc1 (stereo not drawn) | 102 and 107 |
| N#Cc1ccc(NC(=O)Nc2ccccc2Br)c2n[nH]nc12 | 104 |
| CC(C)CC(=O)Nc1n[nH]c2c1CN(C(=O)C1CCN(C)CC1)C2(C)C | 65.9 |
| Cc1nc(Nc2n[nH]c3c2CN(C(=O)N[C@H](CN(C)C)c2ccccc2)C3(C)C)c2sccc2n1 | 45.5 |
| CSc1nc(NC2CCCC2)c([N+](=O)[O-])c(NC2CCCC2)n1 | 101 |
| COC(C)(C)CCCC(C)C/C=C/C(C)=C/C(=O)O (stereo not drawn) [Methoprene acid] | 99.2 |
| CC(=O)OCOC(c1cc([N+](=O)[O-])ccc1Oc1ccc(Br)cc1)P(=O)(OCOC(C)=O)OCOC(C)=O (stereo not drawn) | 101 |
| CC(C)N1Cc2cc(S(C)(=O)=O)ccc2N(CCN2CC=C(c3c[nH]c4cc(F)ccc34)CC2)S1(=O)=O | 106 |
| COCC(=O)O[C@]1(CCN(C)CCCc2nc3ccccc3[nH]2)CCc2cc(F)ccc2[C@@H]1C(C)C [Mibefradil dihydrochloride] | 116 |
| CC(C)[C@H]1c2ccc(F)cc2CC[C@@]1(CCN(C)CCCc1nc2ccccc2[nH]1)OC(=O)C1CC1 [NNC 55-0396 dihydrochloride] | 55.5 |
| N#Cc1ccc(NCCNCC(=O)N2CCC[C@H]2C#N)nc1 [NVP DPP 728 dihydrochloride] | 90.3 |
| COc1ccc(CCN(C)CCCN2CCc3cc(OC)c(OC)cc3CC2=O)cc1OC [Zatebradine hydrochloride] | 107 |
| COc1cc(N)c(Cl)cc1C(=O)OCCCN1CCCCC1 | 104 |
| O=C(O)c1ccc(N2C(=O)C(=Cc3ccccc3)SC2=S)cc1 | 102 |
| Cc1cc(-c2ccccc2)nnc1NCCN1CCOCC1 [Minaprine dihydrochloride] | 99.4 |
| O=C(NCCN1CCOCC1)c1ccc(Cl)cc1 [Moclobemide] | 91.9 |
| O=C1C(Cl)=C(NCCN2CCOCC2)C(=O)c2ncccc21 | 31 |
| Cl/C(=C\n1cncn1)c1ccc(Cl)cc1Cl [Loreclezole hydrochloride] | 98.7 |
| Cc1oc(S(=O)(=O)N2CCCCC2)cc1NC(=O)Nc1ccccc1 | 102 |
| Cc1cn(CCN2CCN(c3ccccc3-c3cc(C#N)cc(C(=O)NCCCN4CCCC4)c3)CC2)c2ccccc12 | 30.6 |

| SMILES | mean cytoplasmic OPP incorporation |
| --- | --- |
| COc1ccccc1N1CCN(CCCCNC(=O)c2ccc3ccccc3c2)CC1 | 112 |
| O=C(NCCCCN1CCN(c2cccc(Cl)c2Cl)CC1)c1ccc2c(c1)Cc1ccccc1-2 | 107 |
| CC(C)=CCC/C(C)=C/CC/C(C)=C/CSCC(=O)O [Farnesylthioacetic acid] | 96.1 |
| CSCC[C@H](NC=O)C(=O)N[C@@H](CC(=O)O)C(=O)NCC(=O)N[C@@H](CS)C(=O)N[C@@H](CCC(=O)O)C(=O)N[C@@H](CC(C)C)C(=O)O | 103 |
| CC(=O)N1CCN(C)CC1 [1-Acetyl-4-methylpiperazine hydrochloride] | 99.1 |
| Cc1ccc([N+](=O)[O-])cc1S(=O)(=O)N(C)C | 94.1 |
| Cc1ccc([N+](=O)[O-])cc1S(=O)(=O)N(C)/N=C/c1cnc2ccc(Br)cn12 | 44.3 |
| Cn1cccc1/C=C1\C(=O)NC(=O)c2ccccc21 | 89.4 |
| Cc1cc(Nc2ncc(Cl)c(Nc3ccccc3S(=O)(=O)C(C)C)n2)c(OC(C)C)cc1C1CCNCC1 [Ceritinib (LDK378)] | 25.4 |
| CC(C)Oc1cc(Nc2nc(N[C@@H](C)c3ccc(F)cn3)ncc2Cl)n[nH]1 | 110 |
| O=C1c2ccccc2-c2nc3nonc3nc21 | 81.3 |
| O=C1c2ccccc2C(=O)c2c1ccc(O)c2O [Alizarin] | 106 |
| O=C1C(SCCO)=C(SCCO)C(=O)c2ccccc21 | 71.3 and 55.3 |
| O=[N+]([O-])c1ccc(Oc2ccc(Br)cc2)c(C(O)P(=O)(O)O)c1 (stereo not drawn) | 95.9 |
| COC(=O)C(Cc1ccc(OCCn2c(=O)sc3cc(C(=O)c4ccccc4)ccc32)cc1)C(=O)OC | 105 |
| CC(=O)OC[C@H]1O[C@@H]([S-])[C@H](OC(C)=O)[C@@H](OC(C)=O)[C@@H]1OC(C)=O.CCP(CC)CC.[Au+] [Auranofin] | 10.4 |
| CCCCc1nc2ccn(Cc3cccs3)c(=O)c2n1Cc1ccc(-c2ccccc2-c2nn[nH]n2)cc1 | 104 |
| COc1cc(-c2cn(C)c(=O)c3cnccc23)c(OC)cc1CN(C)C | 95.8 |
| c1ccc(-c2n[nH]c3c2oc2ccccc23)cc1 | 87.3 |
| O=C1NCCc2[nH]c(-c3ccncc3)cc21 | 49.9 ± 13 |
| O=C1NC(=O)/C(=C/c2ccc3nccc(-c4ccncc4)c3c2)S1 | 90.1 |
| Cc1[nH]c(=O)c(C#N)cc1-c1ccncc1 [Milrinone] | 94.4 |
